SF-1 inh – inhibitors of human SF-1, primary screen, cell-based, CHO-K1, Gal4-SF-1 LBD, luciferase luminescence. 0.55% of 65,000 active. Steroidogenic factor 1 (Homo sapiens), Q13285. inhibition, % at 10 µM. CHO-K1 Gal4-SF-1 LBD luciferase reporter;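 active = inhibition above the mean inhibition of all tested compounds plus 3 SD, cut at about 48% in these data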
Target sequence (Q13285 whole entry, looked up, the tested form may be a part): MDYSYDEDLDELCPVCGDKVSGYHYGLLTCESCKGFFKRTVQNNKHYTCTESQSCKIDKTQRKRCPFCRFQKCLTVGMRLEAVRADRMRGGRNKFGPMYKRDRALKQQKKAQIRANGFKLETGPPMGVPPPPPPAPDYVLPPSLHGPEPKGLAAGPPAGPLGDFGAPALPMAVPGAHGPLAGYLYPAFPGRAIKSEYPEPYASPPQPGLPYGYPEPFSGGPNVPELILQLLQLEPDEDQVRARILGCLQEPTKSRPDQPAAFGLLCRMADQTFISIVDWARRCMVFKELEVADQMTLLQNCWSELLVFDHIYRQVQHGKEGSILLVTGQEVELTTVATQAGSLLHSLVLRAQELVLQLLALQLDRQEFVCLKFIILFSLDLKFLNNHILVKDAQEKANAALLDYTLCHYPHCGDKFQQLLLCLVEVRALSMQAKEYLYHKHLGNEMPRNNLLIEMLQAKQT
Hits are given with their value. The sample as a whole holds a higher share of hits than the screen did.

Screening CN(C)c1ccc(N/C=C/C(=O)c2ccccc2)cc1 returned SF-1 inh 65.5.
For COc1ccc2nc(NC(=O)CN(c3ccc(C)cc3)S(=O)(=O)c3c(C)nn(C)c3C)sc2c1 the results were SF-1 inh inactive.
`Fc1ccc(-n2[nH]nnc2=S)cc1N1CCCC1` gave SF-1 inh inactive.
For CC(=O)C1=C(c2ccccc2)NC(=O)NC1c1ccccc1OCC#N (centres undefined) the results were SF-1 inh inactive.
For Cn1nc(C(C)(C)C)cc1C(=O)NCc1ccc(N2CCCC2=O)cc1 the results were SF-1 inh 69.4.
`CCCCOc1ccc(OC(=O)c2cccnc2)cc1` gave SF-1 inh 66.
Screening C=CCNC(=O)CN(c1ccc(F)cc1)S(=O)(=O)c1ccc(OC)cc1 returned SF-1 inh inactive.
For O=C(CN(CC1CCCO1)C(=O)CCC(=O)Nc1ccccn1)NCC1CCCO1 (centres undefined) the results were SF-1 inh inactive.
`CSc1nncc(-c2ccc(F)cc2)n1` gave SF-1 inh inactive.
CCC(C)(C)n1nnnc1C(c1cccc(C#N)c1)N1CCN(c2cccc(C)c2C)CC1 (centres undefined) was read as SF-1 inh inactive.
COCCn1c(SCc2nc3ccccc3s2)nc2ccccc21 was read as SF-1 inh inactive.
For O=C(C1CCCCC1)N1CCN(c2ncccn2)CC1 the results were SF-1 inh inactive.
`CCc1ccc(-c2nc(CSCC(=O)N3CCN(c4ncccn4)CC3)c(C)o2)cc1` gave SF-1 inh 51.
COc1cccc(N2CCN(C(=O)c3ccc4nc(N5CCCCC5)sc4c3)CC2)c1 was read as SF-1 inh inactive.
`Cc1nc2ccccn2c1P(=Nc1ccccc1)(N(C)C)N(C)C` gave SF-1 inh inactive.
For O=C(CCCSc1nc2ccccc2[nH]1)NC1=NCCS1 the results were SF-1 inh inactive.
For CCS(=O)(=O)Nc1cc(-c2nc3cccnc3s2)ccc1C the results were SF-1 inh inactive.
`CN1Cc2cc(C(=O)c3cc(Cl)cc(CSc4ncccn4)c3O)cnc2NC1=O` gave SF-1 inh 50.
Screening CCSc1nnc(NC(=O)CSc2nc3c(c(=O)n2-c2ccccc2)SCC3)s1 returned SF-1 inh inactive.
For O=c1c(-c2ccc(F)cc2)coc2c3c(ccc12)OCCO3 the results were SF-1 inh inactive.
For Cc1csc2nc(CNS(=O)(=O)c3ccc4c(c3)CCCC4)cn12 the results were SF-1 inh inactive.
For CN=c1scc(C)n1/N=C/c1ccc(O)cc1 the results were SF-1 inh inactive.
`COc1cccc(C(=O)Cn2c(N3CCOCC3)nc3c2c(=O)n(C)c(=O)n3C)c1` gave SF-1 inh inactive.
COc1ccc(C(c2sc3nc(C)nn3c2O)N2CCC3(CC2)OCCO3)cc1 (centres undefined) was read as SF-1 inh inactive.
C=CCn1c(=O)[nH]c2cc(C(=O)N3CCN(c4ccc(C(C)=O)cc4)CC3)ccc2c1=O was read as SF-1 inh inactive.
`COCCCNc1oc(-c2ccccc2F)nc1C#N` gave SF-1 inh inactive.
For c1ccc(-n2ncc3c(NC4CCCCCC4)ncnc32)cc1 the results were SF-1 inh inactive.
For CCc1ccc2oc(-c3cc(N)ccc3O)nc2c1 the results were SF-1 inh 56.0.
`Cc1nnc(Sc2nc3c(c(=O)[nH]c(=O)n3C)n2CCCc2ccccc2)s1` gave SF-1 inh inactive.
Screening CCOc1cc(C(=O)CSc2nnc(CNc3ccc(Cl)cc3)o2)ccc1NC(=O)CC returned SF-1 inh 56.4.
`CCOC(=O)c1ccccc1NC(=O)COC(=O)C1=COCCO1` gave SF-1 inh inactive.
COC(=O)c1ccc(CSc2nc3c(c(=O)n2-c2ccc(Br)cc2)SCC3)o1 was read as SF-1 inh inactive.
`O=C(CCOc1ccccc1)Nc1ccc(S(=O)(=O)N2CCCC2)cc1` gave SF-1 inh inactive.
`Nc1nc(CSc2ncn(-c3ccccc3)n2)cs1` gave SF-1 inh inactive.
`O=C(O)c1cc2nc(-c3ccccc3)cc(C(F)(F)F)n2n1` gave SF-1 inh inactive.
For O=C(CSc1n[nH]c(-c2ccncc2)n1)NC1CCS(=O)(=O)C1 (centres undefined) the results were SF-1 inh inactive.
`O=C(Nc1nc2cc3c(cc2s1)OCO3)C1=COCCO1` gave SF-1 inh 62.
Screening Cc1nn2cc(-c3ccc(N)cc3)nc2s1 returned SF-1 inh inactive.
`CCC1(CC)C(=O)NC(=O)NC1=NCCc1ccc(O)cc1` gave SF-1 inh inactive.
Screening Fc1ccc(OCc2nn3cnnc3s2)cc1 returned SF-1 inh inactive.
`COc1ccc(-c2nc(SC)n(C(=O)c3ccco3)n2)cc1` gave SF-1 inh inactive.
For O=C(NCc1ccco1)C1CCC(CNS(=O)(=O)c2cccc3cccnc23)CC1 (centres undefined) the results were SF-1 inh inactive.
For CCOC(=O)N1CCC(N2C(=O)c3ccc(C(=O)Nc4ccc(F)cc4F)cc3C2=O)CC1 the results were SF-1 inh inactive.
Screening Cc1nc2nc(-c3ccccc3)cn2nc1C returned SF-1 inh 54.7.
`Cc1cccc(-n2ncc3c(N4CCC(C)CC4)ncnc32)c1` gave SF-1 inh inactive.
`COc1cccc2c1C(=O)c1c(O)c3c(c(O)c1C2=O)C[C@@](O)(C(C)=O)C[C@@H]3O[C@H]1C[C@H](N)[C@H](O)[C@H](C)O1` gave SF-1 inh 89.
`CCC(=O)Nc1nc2ccc3nc(C)sc3c2s1` gave SF-1 inh inactive.
O=C(CNc1ccc(Oc2ccccc2)cc1)N1CCOCC1 was read as SF-1 inh inactive.
For CC(CC#CCN1CCOCC1)OCCC#N (centres undefined) the results were SF-1 inh inactive.
`Cc1occc1C(=O)n1nnc2ccccc21` gave SF-1 inh inactive.
O=C(COc1ccc(Cl)cc1Cl)Nc1ccccn1 was read as SF-1 inh inactive.
For O=C(Nc1nnc(C2CCCC2)s1)C1CCN(S(=O)(=O)c2ccc(Cl)cc2)CC1 the results were SF-1 inh inactive.
Screening CC1CCCN(c2ncnc3c2cnn3-c2ccc(Cl)cc2)C1 (centres undefined) returned SF-1 inh 85.5.
Cc1cc(C(=O)Nc2sc3c(c2C#N)CCC3)no1 was read as SF-1 inh inactive.
O=C(CC1OC(=O)c2ccccc21)c1ccco1 (centres undefined) was read as SF-1 inh inactive.
CCc1cc2c(=O)c(-c3nc4ccccc4[nH]3)coc2c(CN2CCCC(C)C2)c1O (centres undefined) was read as SF-1 inh inactive.
Screening Cc1cc(/C=N/n2cnnc2)c(C)n1-c1ccc(OCc2ccccc2F)cc1 returned SF-1 inh 84.5.
CC1CCCCC1NS(=O)(=O)c1ccc(S(=O)(=O)NCc2ccncc2)cc1 (centres undefined) was read as SF-1 inh 70.
`COc1cccc(NC(=O)CSc2nnc(-c3cc(C)n(-c4ccccc4)c3C)o2)c1` gave SF-1 inh 67.
`COC(=O)c1ccccc1NC(=O)Nc1cc(C)cc(C)n1` gave SF-1 inh inactive.
For Cc1nc(SCC(=O)Nc2c(C)n(C)n(-c3ccccc3)c2=O)[nH]c(=O)c1Cc1ccccc1 the results were SF-1 inh inactive.
`CC1(C)CC(=O)C(CC2=C(O)CC(C)(C)CC2=O)=C(O)C1` gave SF-1 inh inactive.
Screening CCOc1cccc(C(=O)Nc2nnc(-c3ccco3)s2)c1 returned SF-1 inh inactive.
For O=C(CSC1=NCCS1)Nc1ccnc2ccccc12 the results were SF-1 inh 67.
For CCc1ccc2oc(-c3cc(N)cc(C)c3O)nc2c1 the results were SF-1 inh inactive.
